Broadly, the inhibition is the drop in the measured response relative to a control, in per cent.

Assay [1] in a line: antimalarial activity against Dd2 strain (AID 2302;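 active means growth inhibition above 50% at the single 2 µM test dose, taken to imply half-maximal potency below 2 µM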;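 further: 0% = DMSO untreated growth and 100% = chloroquine plus artemisinin killed control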). To be noted: P. falciparum Dd2 in RBCs, LDH growth readout, 72 h; at 2 µM; hits give high values.
A short description of assay [2]: HepG2 cytotoxicity, primary screen, cytotoxicity control for P. falciparum antimalarial project, cell-based, ATP luminescence (AID 2303;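 active means inhibition above 50%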;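 further: 0% = DMSO wells and 100% = digitonin-killed cells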). The note with it: HepG2 viability, 24-48 h, at 10 µM, hits give high values.
In assay [3] the target is L-lactate dehydrogenase (Plasmodium falciparum (isolate CDC / Honduras)) (UniProt Q27743). Description: PfLDH activity inhibition – cell lysate, 3D7 strain, counter-screen for P. falciparum growth inhibition project (AID 2304).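 Further: 0% = vehicle and 100% = reference inhibitor.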 To be noted: P. falciparum 3D7 crude extract, LDH APAD/NBT absorbance; at 2 µM; hits give high values. On the technique in general: Counterscreens check selectivity or assay interference.

The nature of assay [4]: inhibition of 3D7 malaria parasite growth – strain 3D7 (AID 2306).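 Further: 0% = DMSO wells and 100% = chloroquine plus artemisinin control wells.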 The note with it: P. falciparum 3D7 erythrocytic growth, LDH absorbance, 72 h; at 2 µM; hits give high values.
For assay [5], the target named is Calcium-dependent protein kinase 1 (Plasmodium falciparum (isolate 3D7)) (UniProt P62344). The assay can be described thus: PfCDPK1 kinase inhibitors, biochemical, TCAMS library (AID 1159585; cut-off not given, nearly all actives have IC50 up to about 0.98 µM;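 further: inhibitors leave more ATP so luminescence rises with inhibition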). The note with it: recombinant PfCDPK1, Kinase-Glo ATP depletion luminescence. (Kinase-Glo measures the ATP left after a reaction by luminescence.)
The target in assay [6] is Plasmodium falciparum protein kinase 6 (PK6, PF3D7_1337100) (UniProt Q8IDW1). Description: PfPK6 kinase inhibitors, biochemical, TCAMS library (AID 1159586). To be noted: recombinant PfPK6, Kinase-Glo ATP depletion luminescence.
Assay [7] concerns the target Protein kinase 7 (PK7), Plasmodium falciparum 3D7 (PF3D7_0213400) (UniProt Q7YTF7). The assay can be described thus: inhibition of Plasmodium PK7 catalytic activity – biochemical, TCAMS antimalarial set, Kinase-Glo luminescence (AID 1159587). The note with it: recombinant PfPK7, Kinase-Glo ATP depletion luminescence.
Assay [8] has as its target Calcium-dependent protein kinase 4 (Plasmodium falciparum (isolate 3D7)) (UniProt Q8IBS5). Description: PfCDPK4 kinase inhibitors, biochemical, TCAMS library (AID 1159588; cut-off not given, nearly all actives have IC50 up to about 0.91 µM). To be noted: recombinant PfCDPK4, Kinase-Glo ATP depletion luminescence.

Unmarked numbers belong to inactive results. For some assays here: Results with a measured potency or affinity are listed apart. Activity calls are given as the source filed them. Unless noted, how the calls were made is not given here.

Chain of Calcium-dependent protein kinase 4 (Plasmodium falciparum (isolate 3D7)) (Q8IBS5 whole entry, looked up): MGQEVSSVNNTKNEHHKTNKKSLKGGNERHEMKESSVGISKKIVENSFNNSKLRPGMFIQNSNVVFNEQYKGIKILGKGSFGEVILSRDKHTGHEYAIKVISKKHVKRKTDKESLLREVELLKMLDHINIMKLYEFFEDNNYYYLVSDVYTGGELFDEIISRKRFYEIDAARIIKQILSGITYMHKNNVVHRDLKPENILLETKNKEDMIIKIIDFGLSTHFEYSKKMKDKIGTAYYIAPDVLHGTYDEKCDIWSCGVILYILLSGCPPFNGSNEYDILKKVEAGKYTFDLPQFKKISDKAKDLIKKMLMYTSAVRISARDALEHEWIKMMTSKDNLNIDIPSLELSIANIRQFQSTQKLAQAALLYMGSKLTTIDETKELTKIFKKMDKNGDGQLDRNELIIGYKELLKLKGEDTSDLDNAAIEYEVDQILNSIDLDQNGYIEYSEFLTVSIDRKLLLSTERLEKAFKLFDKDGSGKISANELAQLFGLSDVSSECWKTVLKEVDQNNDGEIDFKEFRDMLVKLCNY
Chain of Protein kinase 7 (PK7), Plasmodium falciparum 3D7 (PF3D7_0213400) (Q7YTF7 1-343): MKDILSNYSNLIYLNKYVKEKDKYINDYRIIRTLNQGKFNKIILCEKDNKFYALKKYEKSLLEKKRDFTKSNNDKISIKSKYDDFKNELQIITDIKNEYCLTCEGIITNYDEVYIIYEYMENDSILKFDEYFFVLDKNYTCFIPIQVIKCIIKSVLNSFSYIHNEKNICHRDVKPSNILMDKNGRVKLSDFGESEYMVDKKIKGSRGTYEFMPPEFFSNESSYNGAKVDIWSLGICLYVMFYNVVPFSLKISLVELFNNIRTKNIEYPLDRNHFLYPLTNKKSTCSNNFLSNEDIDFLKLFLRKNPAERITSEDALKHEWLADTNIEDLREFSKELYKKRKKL
Chain of Calcium-dependent protein kinase 1 (Plasmodium falciparum (isolate 3D7)) (P62344 whole entry, looked up): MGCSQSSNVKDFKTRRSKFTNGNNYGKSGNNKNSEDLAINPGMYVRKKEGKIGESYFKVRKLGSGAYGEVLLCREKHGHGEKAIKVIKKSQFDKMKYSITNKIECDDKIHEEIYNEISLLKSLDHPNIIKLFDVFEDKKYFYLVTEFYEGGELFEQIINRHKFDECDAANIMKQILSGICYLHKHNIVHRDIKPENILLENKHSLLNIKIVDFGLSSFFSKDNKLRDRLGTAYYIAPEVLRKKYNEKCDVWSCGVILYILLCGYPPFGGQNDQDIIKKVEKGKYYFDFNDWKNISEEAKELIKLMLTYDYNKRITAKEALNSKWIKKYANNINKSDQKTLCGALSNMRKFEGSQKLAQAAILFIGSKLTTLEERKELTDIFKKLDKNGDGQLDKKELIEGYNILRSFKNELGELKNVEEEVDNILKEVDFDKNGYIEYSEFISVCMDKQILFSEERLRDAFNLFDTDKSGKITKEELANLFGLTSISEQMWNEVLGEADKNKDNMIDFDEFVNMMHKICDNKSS
Chain of Plasmodium falciparum protein kinase 6 (PK6, PF3D7_1337100) (Q8IDW1 1-305): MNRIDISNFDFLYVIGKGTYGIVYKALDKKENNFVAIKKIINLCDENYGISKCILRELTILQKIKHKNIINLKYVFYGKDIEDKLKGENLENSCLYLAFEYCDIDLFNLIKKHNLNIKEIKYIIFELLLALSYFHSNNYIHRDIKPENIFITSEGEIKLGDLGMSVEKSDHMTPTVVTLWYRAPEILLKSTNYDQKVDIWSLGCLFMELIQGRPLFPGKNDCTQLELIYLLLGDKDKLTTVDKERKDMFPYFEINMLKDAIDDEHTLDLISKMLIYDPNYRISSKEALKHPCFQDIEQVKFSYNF
Chain of L-lactate dehydrogenase (Plasmodium falciparum (isolate CDC / Honduras)) (Q27743 whole entry, looked up): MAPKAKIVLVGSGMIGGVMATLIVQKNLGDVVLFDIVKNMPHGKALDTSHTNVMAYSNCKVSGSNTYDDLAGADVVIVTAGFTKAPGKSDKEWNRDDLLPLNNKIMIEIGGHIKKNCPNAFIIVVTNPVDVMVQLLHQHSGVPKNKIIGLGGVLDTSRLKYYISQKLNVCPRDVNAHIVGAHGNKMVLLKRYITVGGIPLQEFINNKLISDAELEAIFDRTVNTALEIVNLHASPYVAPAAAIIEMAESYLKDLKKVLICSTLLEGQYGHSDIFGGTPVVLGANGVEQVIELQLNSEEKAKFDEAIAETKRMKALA

In the case of `Fc1cccc(Cl)c1-c1nc(NCCC(c2ccccc2)c2ccccc2)no1`, the growth inhibition in assay [1] is 87% (active); in assay [4], 99% (active). Moreover, the inhibition in assay [2] was 4%; in assay [3], -3%. In addition, the outcome in assay [5], in assay [6], in assay [7] and in assay [8] was inactive.
Regarding `COc1ccc(CCNc2nc(N)c3cc(OC)c(OC)cc3n2)cc1`, the growth inhibition in assay [1] is 1%; in assay [4], 100% (active). The inhibition in assay [2] is 16%; in assay [3] it was -1%. For the same molecule, the outcome in assay [5], in assay [6], in assay [7] and in assay [8] was inactive.
Take `Cc1nc(N)nc(N)c1OCc1cccc2ccccc12`: the growth inhibition in assay [1] was 11%; in assay [4], 96% (active). For the same molecule, the inhibition is 63% (active) in assay [2] and -1% in assay [3]. The result in assay [5], in assay [6], in assay [7] and in assay [8] was inactive.
`Cc1cc2[nH]c(-c3ccc(C(=O)NCCCN4CCN(c5cccc(Cl)c5)CC4)cc3)nc2cc1Cl`: the growth inhibition in assay [1] was 73% (active); in assay [4] it was 98% (active). Besides, the inhibition in assay [2] was 1%; in assay [3], 6%. Further, the outcome in assay [5], in assay [6], in assay [7] and in assay [8] was inactive.
Regarding `CCC(C)c1ccc(O)c(NC(=O)c2cncc(Br)c2)c1` (configuration not stated), the growth inhibition in assay [1] is 16%; in assay [4] it was 100% (active). Moreover, the inhibition was -13% in assay [2] and -4% in assay [3]. The result in assay [5], in assay [6], in assay [7] and in assay [8] was inactive.
Take `Cc1cccc2[nH]c(-c3cccc(-c4cccc(CNCc5cnn(-c6ccccc6)n5)c4)c3)nc12`: the growth inhibition is 38% in assay [1] and 99% (active) in assay [4]. The inhibition was 12% in assay [2] and 1% in assay [3]. Moreover, the outcome in assay [5], in assay [6], in assay [7] and in assay [8] was inactive.
Consider `CCCN1CC[C@@H](CCCc2ccnc3ccc(O)cc23)[C@@H](CC)C1`, for which the growth inhibition is 14% in assay [1] and 93% (active) in assay [4]. Moreover, the inhibition in assay [2] was 10%; in assay [3], -2%. Further, the result in assay [5], in assay [6], in assay [7] and in assay [8] was inactive.
In the case of `Cn1cncc1-c1ccc2ncnc(Nc3ccc4c(cnn4Cc4ccccc4)c3)c2c1`, the growth inhibition was 99% (active) in assay [1] and 100% (active) in assay [4]. In addition, the values for the inhibition in assay [2] and in assay [3] were 1% and -3%, respectively. Besides, the outcome in assay [5], in assay [6], in assay [7] and in assay [8] was inactive.
As to `CS(=O)(=O)Nc1ccc(OCCCCCCOc2ccc(NS(C)(=O)=O)cc2)cc1`, the growth inhibition in assay [1] was 82% (active); in assay [4] it was 93% (active). Besides, the inhibition in assay [2] is 3%; in assay [3], 4%. In addition, the result in assay [5], in assay [6], in assay [7] and in assay [8] was inactive.
For `CCOC(=O)c1c(CN(CC)CC)n(-c2ccccc2)c2cc(Br)c(O)cc12`, the growth inhibition is 46% in assay [1] and 93% (active) in assay [4]. Further, the inhibition in assay [2] was 14%; in assay [3], -5%. Besides, the outcome in assay [5], in assay [6], in assay [7] and in assay [8] was inactive.
Consider `Oc1ccc2c(c1NCC1CCCCC1)CCCC2`, for which the growth inhibition in assay [1] and in assay [4] was 99% (active) in each case. Also, the inhibition in assay [2] is 11%; in assay [3], 0%. Moreover, the outcome in assay [5], in assay [6], in assay [7] and in assay [8] was inactive.
Turning to `CN(Cc1cccc(F)c1)C1CCN(c2cc(NC(=O)c3ccc(F)cc3)ccn2)CC1`, the growth inhibition was 36% in assay [1] and 95% (active) in assay [4]. Further, the values for the inhibition in assay [2] and in assay [3] were -3% and 3%, respectively. Also, the outcome in assay [5], in assay [6], in assay [7] and in assay [8] was inactive.
Turning to `Cc1cccc(Cl)c1S(=O)(=O)N1CCCCC(c2ccc(C(F)(F)F)cc2)=N1`, the growth inhibition in assay [1] and in assay [4] was 100% (active) each time. Besides, the inhibition in assay [2] was 5%; in assay [3] it was 1%. Also, the outcome in assay [5], in assay [6], in assay [7] and in assay [8] was inactive.
`CCCc1cc(NCc2ccncc2)nc(Nc2ccc(F)cc2)n1`: the growth inhibition is 6% in assay [1] and 90% (active) in assay [4]. The inhibition is 9% in assay [2] and -7% in assay [3]. Besides, the result in assay [5], in assay [6], in assay [7] and in assay [8] was inactive.
Turning to `COc1ccc(CCCc2nc(N)nc(N)c2-c2ccc(Cl)cc2)cc1`, the growth inhibition in assay [1] was 0%; in assay [4], 94% (active). Further, the inhibition in assay [2] was 65% (active); in assay [3], 2%. The result in assay [5], in assay [6], in assay [7] and in assay [8] was inactive.
For `O=C(/C=C/c1ccc(Cl)c(Cl)c1)NCCCCCN1CCC(NC(=O)Nc2ccc(C(F)(F)F)cc2)CC1`, the growth inhibition in assay [1] is 34%; in assay [4], 94% (active). Also, the figures for the inhibition in assay [2] and in assay [3] were 58% (active) and 3%, respectively. The outcome in assay [5], in assay [6], in assay [7] and in assay [8] was inactive.
In the case of `CCOC(=O)CN(c1ccc(Br)cc1OCCOc1cc(Br)ccc1N(CC(=O)OCC)C(C)C(=O)OCC)C(C)C(=O)OCC` (configuration not stated), the figures for the growth inhibition in assay [1] and in assay [4] were 6% and 94% (active), respectively. Further, the inhibition in assay [2] was -15%; in assay [3], 6%. Besides, the outcome in assay [5], in assay [6], in assay [7] and in assay [8] was inactive.
For `COc1cccc(CNC(=O)NC2CCN(c3ccnc(Nc4ccc(F)cc4)n3)C2)c1` (configuration not stated), the values for the growth inhibition in assay [1] and in assay [4] were 64% (active) and 94% (active), respectively. The values for the inhibition in assay [2] and in assay [3] were 20% and -7%, respectively. For the same molecule, the outcome in assay [5], in assay [6], in assay [7] and in assay [8] was inactive.
With `Cc1cccc(CNc2nc(C)cc(N[C@@H](CC(C)C)C(=O)NCc3cccc(F)c3)n2)c1`, the growth inhibition was 32% in assay [1] and 91% (active) in assay [4]. Also, the inhibition in assay [2] was 13%; in assay [3], -3%. Further, the result in assay [5], in assay [6], in assay [7] and in assay [8] was inactive.
